From PubChem
USP2a block = inhibitors of human ubiquitin-specific protease USP2a | O75604 | USP2 core, Ub-CHOP2 coupled fluorogenic reporter, 485/531 | Potency, µM (highest dose often 38.3 µM), for the others: at the highest dose activity change, negative = inhibition, usual class: inhibitors | 330,000 tested, 0.01% active;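 further: plate controls were DMSO wells for no effect and full inhibition by NEM control for full effect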
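Deubiquitinase activity read as fluorescence (485/531 nm) after Ub-CHOP2 cleavage activates the enterokinase reporter on its substrate; USP2 core 10nM, Ub-CHOP2 and substrate 25nM each, 30min compound preincubation then 60min RT; data normalized to NEM, curves fitted.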
Tb PFK inh-1 = inhibitors of T. brucei phosphofructokinase; Potency, µM (doses to about 57.5 µM), for inactives: at the highest dose activity, negative = inhibition, hits mostly inhibitors; T. brucei PFK, ADP-Glo luminescence; O15648; 330,000 tested, 0.17% active;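 further: 0% = uninhibited 1x PFK enzyme wells and -100% = no-enzyme wells; nearly all actives have a fitted effect of over 60% in size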
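In TEA buffer at pH 8.0 with 5 mM MgCl2, enzyme (1.25 nM) converted F6P (0.5 mM) and ATP (0.1 mM) for 45 min at room temperature. ADP product was read by luciferase luminescence.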
p53 reactivation = mutant p53 re-activation in reporter cells; Potency, µM (highest dose often 92.2 µM), inactives show at the top dose activity change, positive = activation, hits mostly activators; AID 504706; 320,000 tested, 0.063% active; H1299 p53-A138V BP100-luciferase reporter, luminescence, 24 h; further: % of control where 0% means no effect; nearly all actives have a fitted effect of over 45% in size
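p53-null H1299 cells stably carrying temperature-sensitive p53-A138V and a BP100-luciferase reporter were pinned with compounds (4-point, 1:5 series) and held 24 hrs at 37 deg C. Luminescence was read 10 min after detection reagent.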
GLS inhibitor = glutaminase GLS (human) inhibition; AID 624170; O94925; Potency, µM (top dose mostly 45.5 µM), for the others: at the highest dose activity change, negative = inhibition, most hits filed as inhibitors; 410,000 tested, 0.21% active; GLS enzymatic activity, qHTS titration; further: on the % scale 0 is the no-effect control and ±100 the full control effect
Target sequence (O94925 whole entry, looked up): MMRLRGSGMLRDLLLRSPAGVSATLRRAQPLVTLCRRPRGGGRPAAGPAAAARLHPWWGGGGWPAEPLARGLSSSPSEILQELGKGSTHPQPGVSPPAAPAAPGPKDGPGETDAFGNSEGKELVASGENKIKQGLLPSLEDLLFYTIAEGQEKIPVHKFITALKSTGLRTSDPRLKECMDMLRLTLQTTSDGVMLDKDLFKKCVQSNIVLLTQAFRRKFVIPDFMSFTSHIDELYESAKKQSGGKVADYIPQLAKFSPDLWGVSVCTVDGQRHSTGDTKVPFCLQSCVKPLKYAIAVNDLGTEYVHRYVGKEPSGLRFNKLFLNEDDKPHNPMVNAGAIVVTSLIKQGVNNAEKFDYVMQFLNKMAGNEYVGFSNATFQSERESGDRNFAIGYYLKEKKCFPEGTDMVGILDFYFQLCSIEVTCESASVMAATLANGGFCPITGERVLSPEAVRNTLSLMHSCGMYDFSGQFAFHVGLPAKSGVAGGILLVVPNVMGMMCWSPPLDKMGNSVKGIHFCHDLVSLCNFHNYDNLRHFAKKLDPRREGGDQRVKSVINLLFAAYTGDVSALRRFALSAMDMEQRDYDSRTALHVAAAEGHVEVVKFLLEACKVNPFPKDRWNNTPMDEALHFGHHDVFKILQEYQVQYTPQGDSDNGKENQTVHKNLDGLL
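Coupled fluorescence readout: glutamate oxidase/HRP/Amplex Red detect glutamate formed by hKGA from L-glutamine (1 mM solution added). Buffer 45 mM KH2PO4 pH 8.2, 0.02% Tween-20; reads at t0 and 30 min RT.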
Tb PFK KinaseGlo = orthogonal confirmation of T. brucei phosphofructokinase inhibitors. shares compounds with Tb PFK inh-1. Tb PFK enzyme, ATP depletion, Kinase-Glo Plus luminescence. Potency, µM (highest dose often 57.5 µM), for the others: at the top dose inhibition. 1,100 tested, 47% active. AID 504636; calls by dose curve; further: nearly all actives have a fitted effect of over 60% in size
Tb PFK inh-2 = validation of T. brucei phosphofructokinase inhibitors; shares compounds with Tb PFK inh-1; purified T. brucei PFK, ADP-Glo luminescence, 45 min; Potency, µM (top dose mostly 57.5 µM), for inactives: top-dose activity change, negative = inhibition, actives largely listed as inhibitors; 1,100 tested, 41% active;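 further: plate controls were full PFK enzyme control for no effect and no enzyme control for full effect; nearly all actives have a fitted effect of over 60% in size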
* hit, by the source's call; ? = inconclusive; . = no result given; [ ] = dose if it differs, or a comment. Only some compounds are listed: those with a hit (about 0.39% of all), similar ones and a draw of the others. Unless noted, the call rests on the fitted dose curve; in most records, active means well fitted curve in the direction sought with a large enough effect; inconclusive means small, poorly fitted or top-dose-only effect, or another doubt; inactive means no such curve, though single readings can be large; an effect the other way counts as inactive or inconclusive. Potency means the concentration at half of the fitted maximal effect.

SMILES	USP2a block	Tb PFK inh-1	p53 reactivation	GLS inhibitor	Tb PFK KinaseGlo	Tb PFK inh-2
Cc1ccc(C)c(OCCCC(=O)Nc2ccc(N3CCOCC3)cc2)c1	-2%	?	4%	.	16%	-5%
O=C(Nc1cccc(Cl)c1)c1cccc(N2C(=O)C3CC=CCC3C2=O)c1 (stereo not given)	0%	27µM*	3%	?	6µM*	13µM*
O=C(N[C@H]1N=C(c2ccccc2F)c2cccc3c2N(CC3)C1=O)c1cc2ccccc2[nH]1	.	.	.	-4%	.	.
COc1ccc2[nH]c3c(=O)n(CCCCC(=O)NCCN4CCCC4)c(=S)[nH]c3c2c1	-6%	?	1%	-4%	?	?
Clc1ccccc1Cl	.	.	.	-11%	.	.
CCC1(CCC(C)C)C(=O)NC(=O)NC1=O	.	.	.	10%[99.4 µM]	.	.
O=c1[nH]sc2ccccc12	1%	19µM*	-16%	?	21µM*	27µM*
O=P(Nc1cccnc1)(Oc1ccccc1)Oc1ccccc1	2%	5%	-5%	16%	.	.
O=C(Nc1ccc(Br)cc1C(=O)c1ccccc1Cl)c1ccccc1F	.	.	.	3%	.	.
O=C(O)c1ccc(-n2cccc2/C=C2/SC(=O)N(CC(=O)N3CCCC3)C2=O)cc1	0%	?	-2%	16µM*	4.8µM*	5.4µM*
O=C(CSc1ccncc1)Nc1ccc(S(=O)(=O)Nc2nccs2)cc1	2%	19µM*	13%	2%	13µM*	27µM*
CC(Cc1ccccc1)NCCn1cnc2c1c(=O)n(C)c(=O)n2C (stereo not given)	.	.	.	1%[99.4 µM]	.	.
CCOC(=O)CNC(=O)N1Cc2ccccc2-n2nncc2C1	.	.	.	-1%	.	.
CCOC(=O)NC(O)C(Cl)(Cl)Cl (stereo not given)	.	.	.	4%	.	.
O=C1Nc2cc(Cl)c(Cl)cc2N(O)N1c1ccc(Cl)c(Cl)c1	-1%	13µM*	-5%	12%	11%	-15%
Cc1ccc(C(=O)CSc2nnc(CNc3ccc(F)cc3)o2)cc1	1%	17µM*	0%	14%	?	24µM*
COC(=O)C1CCN(C(=O)COC(=O)c2cc(-c3ccccc3)nc3ccc(OC)cc23)CC1	0%	?	3%	-1%	?	?
CNc1cccccc1=S	?	12µM*	?	-4%	?	?
Nc1ccccc1SSc1ccccc1N	0%	?	?	?	8.5µM*	13µM*
CC(=O)OCC1=C(C(=O)O)N2C(=O)[C@@H](N)[C@@H]2SC1	.	.	.	-27%[20 µM]	.	.
O=C(O)c1cccc(-n2cccc2/C=N/O)c1	0%	21µM*	4%	4%	?	?
CCOC(=O)[C@]12Cc3cc(Cl)ccc3[C@H]1N(C1CCCCC1)C(=O)c1ccccc12	.	.	.	32%	.	.
COc1cc(/C=C(\C#N)c2nc3ccccc3s2)cc([N+](=O)[O-])c1O	2%	?	3%	-18%	-27%	?
CC(C)NS(=O)(=O)c1ccc(OCC(=O)N2CCN(Cc3ccccc3)CC2)c(Cl)c1	-5%	-6%	-15%	6%	.	.
Cc1nc2ccccc2c(=O)n1-c1ccccc1Cl	.	.	.	-11%[99.4 µM]	.	.
SMILES	USP2a block	Tb PFK inh-1	p53 reactivation	GLS inhibitor	Tb PFK KinaseGlo	Tb PFK inh-2
Cc1cc(C)cc(Oc2nc3ccccn3c(=O)c2/C=C(\C#N)c2nc3ccccc3s2)c1	.	.	.	28%	.	.
Cc1nnc(NCCc2ccccc2)[nH]c1=O	1%	?	-3%	-15%	24µM*	27µM*
O=C(O)c1ccc(N=Nc2c(O)[nH]c3cc(Cl)ccc23)cc1	-8%	?	5%	-10%	-25%	?
COc1ccc(O)c2c(=O)c3c(OC)cc4c(c3oc12)C1C=COC1O4 (stereo not given)	8%	-4%	3%	2%	.	.
CC1CN(c2ccccc2)NC1=O (stereo not given)	-1%	5%	14%	?	.	.
O=C1C(Cl)=C(N2CCCCC2)C(=O)N1c1ccccc1	-4%	?	13%	-4%	-19%	13%
O=C(COC(=O)c1ccccc1OC(F)F)Nc1ccc2[nH]c(=O)[nH]c2c1	-3%	?	23%	-9%	?	?
O=C1C2C3C=CC(CO)(O3)C2C(=O)N1c1ccccc1-c1ccccc1 (stereo not given)	-2%	21µM*	-18%	37%	24µM*	?
Nc1nc2ccccc2n1Cc1ccc(Cl)c(Cl)c1	-5%	?	0%	9%	13µM*	?
CN1CCN(C(=O)COc2ccc(S(=O)(=O)Nc3ccc(Cl)cc3)cc2)CC1	.	.	.	0%	.	.
O=c1c2ccccc2nc2n1CCC2	1%	?	5%	?	27µM*	17µM*
Cc1ccc(-c2cc(C(=O)N/N=C/C(Br)=C/c3ccccc3)n[nH]2)o1	1%	?	2%	7%	-20%	?
CCN(CC)CCOC(=O)C(C)(c1ccccc1)c1ccccc1	.	.	.	15%	.	.
O=[N+]([O-])C(Br)(CO)CO	.	.	.	50%	.	.
O=[N+]([O-])c1ccc(C(c2ccc([N+](=O)[O-])cc2)c2ccc([N+](=O)[O-])cc2)cc1	.	.	.	-5%	.	.
Cc1noc(NS(=O)(=O)c2ccc(NC(=O)COc3ccc(C#N)cc3)cc2)c1C	3%	13µM*	-3%	6%	6.7µM*	21µM*
CC(=O)Nc1ccc(CC(=O)N2CCN(Cc3ccccc3)CC2)cc1	-2%	0%	0%	-5%	.	.
Cc1cc(NS(=O)(=O)c2ccc(NC(=O)COc3ccc(Cl)cc3)cc2)no1	-2%	5.4µM*	-14%	18%	1.7µM*	3.8µM*
N#CCC(=O)NN	.	.	.	31%	.	.
COCCOCCO	.	.	.	-7%[99.4 µM]	.	.
O=C(Nc1ccc2c(c1)OCCO2)c1cccn(Cc2cccc([N+](=O)[O-])c2)c1=O	.	.	.	-6%	.	.
O=C(COC(=O)Cc1cccc(C(F)(F)F)c1)NCc1ccco1	0%	8.5µM*	21%	?	3.8µM*	11µM*
C=CCn1c(=O)[nH]c2cc(C(=O)N3CCN(c4ccc(C(C)=O)cc4)CC3)ccc2c1=O	8%	?	0%	-3%	?	?
Cc1ccc(CC(=O)NNC(=O)c2ccncc2)cc1C	2%	?	2%	6%	13µM*	21µM*
